# This is part of a sample that, as a whole, favours compounds with a hit. Of some 83,000 tested, about 20% had one in any assay.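 The test compound was applied at a single concentration to cells in 96-well plates for 48 hours, and percent growth was recorded.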 Values without a mark were called inactive. The source made the active and inactive calls. The calls were made as follows: active = growth percent below 10; inactive = the rest.
# Key:
# Assay in all cases: NCI-60 one-dose screen, 48 h (100 = growth as untreated, 0 = no growth, -100 = all killed)
# Details in all cases: 10 µM unless noted
# NCI-H23 lung = system: NCI-H23 lung
# NCI-H226 lung = system: NCI-H226 lung
# NCI-H322M lung = system: NCI-H322M lung
# HOP-62 NSCLC = system: HOP-62 NSCLC
# NCI-H460 lung = system: NCI-H460 lung
# NCI-H522 lung = system: NCI-H522 lung
# A549/ATCC NSCLC = system: A549/ATCC NSCLC
# 786-0 renal = system: 786-0 renal
# DU-145 prostate = system: DU-145 prostate
# K-562 leukemia = system: K-562 leukemia
# MALME-3M melanoma = system: MALME-3M melanoma
# MDA-MB-231 breast = system: MDA-MB-231 breast
# RXF 393 renal = system: RXF 393 renal
# SF-268 CNS = system: SF-268 CNS
# SF-295 CNS = system: SF-295 CNS
# SF-539 CNS = system: SF-539 CNS
# UACC-257 melanoma = system: UACC-257 melanoma
# M14 melanoma = system: M14 melanoma
# HOP-92 NSCLC = system: HOP-92 NSCLC
SMILES,growth (NCI-H23 lung) [%],growth (NCI-H226 lung) [%],growth (NCI-H322M lung) [%],growth (HOP-62 NSCLC) [%],growth (NCI-H460 lung) [%],growth (NCI-H522 lung),growth (A549/ATCC NSCLC) [%],growth (786-0 renal) [%],growth (DU-145 prostate) [%],growth (K-562 leukemia) [%],growth (MALME-3M melanoma) [%],growth (MDA-MB-231 breast) [%],growth (RXF 393 renal) [%],growth (SF-268 CNS) [%],growth (SF-295 CNS) [%],growth (SF-539 CNS) [%],growth (UACC-257 melanoma) [%],growth (M14 melanoma) [%],growth (HOP-92 NSCLC) [%]
CCCNCC(=O)Nc1ccc(C(=O)OC(C)(C)CC)cc1,102,95,97,99.7,104,66.6%,97.1,90.8,101,101,90.9,102,116,99,103,108,105,96.8,–
O=C(NC1CCOCC1)c1ccc2c(c1)CN(c1ncc(Cc3cccc(-n4cccn4)c3)s1)CC2,57.7,62,87.8,104,79.9,38.8%,–,68.7,88.2,58.7,64.1,37.1,73.7,80.4,62.5,64.2,62.6,64,44.9
CCCCNCC(=O)Nc1ccc(C(=O)OCC)cc1,105,89.8,105,98.7,106,69.1%,95.3,99.6,114,92.4,106,103,110,104,99.4,105,103,97.3,–
Cc1ccc2c(n1)C(=O)C(Oc1ccc(F)cc1)=CC2=O,94.9,76.5,101,125,101,-43.9% (active),99.4,107,114,20,93.9,105,107,90.8,101,95.9,95.5,103,–
